# Results reported in paper PMC5540273 (PLoS ONE, 2017).
# Legend:
# [1] = test system: LIMK2
# [2] = test system: T1, JNK2
# T1 construct: gene MAPK9
# [3] = test system: T2, JNK3
# T2 construct: gene MAPK10
# [4] = test system: LTK
# [5] = test system: KIT
# [6] = test system: LCK
# [7] = test system: LYN
# [8] = test system: JAK3(JH1domain-catalytic)
# [9] = test system: IGF1R
# [10] = test system: JAK2(JH1domain-catalytic)
# [11] = test system: T3, LOK
# T3 construct: gene STK10
# [12] = test system: JAK1(JH2domain-pseudokinase)
# [13] = test system: T4, JNK1
# T4 construct: gene MAPK8
# [14] = test system: HUNK
# [15] = test system: T5, IKK-epsilon
# T5 construct: gene IKBKE
# [16] = test system: LATS2
# [17] = test system: LATS1
# [18] = test system: JAK1(JH1domain-catalytic)
# [19] = test system: ICK
# [20] = test system: T6, IKK-beta
# T6 construct: gene IKBKB
# 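Also: kd values determined as follow-up on hits from a single-replicate KINOMEscan panel screen.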
smiles,measurement,setting,value
CNc1nccc(-c2c(-c3ccc(F)cc3)ncn2CCCN2CCOCC2)n1 [SB-222516],Kd,[1],> 10 µM
CN1CCC(n2cnc(-c3ccc(F)cc3)c2-c2ccnc(NC3CCNCC3)n2)CC1 [SB-229482],Kd,[2],170 nM
same,Kd,[3],140 nM
CCCc1ccc(S(=O)(=O)NC2CCN(c3ccnc(Nc4ccc(OC)cc4)n3)C2)cc1 (centres unmarked) [GSK1379737],Kd,[1],> 10 µM
same,Kd,[4],8.7 µM
COc1cc2c(Nc3cccc(NC(=O)c4ccccc4)c3)ncnc2cc1OCCCN1CCOCC1 [GSK223810],Kd,[5],300 nM
same,Kd,[6],390 nM
same,Kd,[7],130 nM
O=C(Nc1ccccc1)Nc1ccc(Oc2ccc3nccn3n2)cc1,Kd,[5],99 nM
Cn1ccc2ncnc(Oc3ccc(NC(=O)Nc4cccnc4)c(Cl)c3)c21,Kd,[5],47 nM
CN1c2ccc(-c3ccc(C(=O)NCCO)cc3)cc2-c2[nH]ncc2S1(=O)=O,Kd,[8],6.8 µM
COc1ccc(NC(=O)Nc2ccc(C)c(-c3ccc(C(=O)Nc4ccncc4)cc3)c2)cc1 [GSK1398475],Kd,[5],44 nM
Nc1nc(-c2ccc3c(N)n[nH]c3c2)cc(N2CCC[C@@H](C(=O)Nc3ccccc3)C2)n1.O=C(O)C(F)(F)F.O=C(O)C(F)(F)F [GSK2288359],Kd,[9],> 10 µM
same,Kd,[10],> 10 µM
COc1cc2ncnc(Nc3ccc(OCc4ccccc4Br)c(Cl)c3)c2cc1OC.Cl [GI261590],Kd,[11],2000 nM
CC(=O)Nc1n[nH]c2ncc(-c3ccccc3)cc12 [SB-548492],Kd,[12],380 nM
COC(=O)c1c(-c2ccccc2)c2cc(Cl)ccc2c(=O)n1Cc1ccc(S(C)(=O)=O)cc1,Kd,[13],61 nM
same,Kd,[2],44 nM
same,Kd,[3],14 nM
Fc1cccc(COc2ccc(Nc3ncnc4sc(-c5ccc[nH]5)cc34)cc2Cl)c1 [GW707818],Kd,[10],> 10 µM
Cc1ccc(NC(=O)c2cccc(C#N)c2)cc1-c1ccc(C(=O)Nc2ccncc2)cc1 [GSK1398463],Kd,[5],310 nM
same,Kd,[6],560 nM
Cn1cc(-c2ccc3c(c2)CCN3C(=O)Cc2cccc(C(F)(F)F)c2)c2c(N)ncnc21 [GSK2606414],Kd,[5],5200 nM
O=C(Nc1n[nH]c2nc(-c3ccco3)c(Br)cc12)c1ccc(CN2CCCC2)cc1.O=C(O)[C@H](O)[C@@H](O)C(=O)O [SB-742352],Kd,[5],66 nM
COC(=O)c1cccc(NC(=O)NCCNc2ccnc(Nc3ccc(F)cc3)n2)c1 [GSK1379883],Kd,[14],> 10 µM
CCc1nc(-c2cccc(C)c2)c(-c2ccnc(NC(=O)c3ccccc3)c2)s1,Kd,[15],> 10 µM
same,Kd,[3],190 nM
same,Kd,[16],> 10 µM
Cl.c1ccc(Cn2ccc3cc(Nc4ncnc5ccccc45)ccc32)cc1 [GW275568],Kd,[10],> 10 µM
COc1ccc(-c2oc3ncnc(N)c3c2-c2ccc(OC)cc2)cc1 [SB-589132],Kd,[17],> 10 µM
C[C@@H]1CCN(C(=O)CO)C[C@@H]1N(C)c1ncnc2[nH]ccc12,Kd,[18],120 nM
same,Kd,[10],0.011 µM
same,Kd,[8],0.0036 µM
CC(C)(C)c1ccc(-n2cnc3c(N)ncnc32)cc1 [SKF-97263],Kd,[12],250 nM
Oc1ccc2ncnc(Nc3ccc(OCc4ccccc4)cc3)c2c1 [GI262866],Kd,[4],> 10 µM
O=C(Nc1ccccc1F)NC1CCN(c2ccnc(Nc3ccc(F)cc3)n2)C1 (centres unmarked) [GSK1379722],Kd,[19],> 10 µM
same,Kd,[9],> 10 µM
Cl.Cl.c1ccc(-c2cc3ccncc3cc2OC2CCNCC2)cc1 [GSK1122999],Kd,[20],24 nM
